In the library only some 2% were active in any assay of this set; here they are far more common.
PLAP activator: activates human placental alkaline phosphatase. P05187. purified PLAP enzyme, luminescent substrate read-out; active compounds read high. activation fold at 20 µM. actives 1.2% (n = 96,000). AID 696; in the data active means activation fold above about 2
Target sequence (P05187 whole entry, looked up): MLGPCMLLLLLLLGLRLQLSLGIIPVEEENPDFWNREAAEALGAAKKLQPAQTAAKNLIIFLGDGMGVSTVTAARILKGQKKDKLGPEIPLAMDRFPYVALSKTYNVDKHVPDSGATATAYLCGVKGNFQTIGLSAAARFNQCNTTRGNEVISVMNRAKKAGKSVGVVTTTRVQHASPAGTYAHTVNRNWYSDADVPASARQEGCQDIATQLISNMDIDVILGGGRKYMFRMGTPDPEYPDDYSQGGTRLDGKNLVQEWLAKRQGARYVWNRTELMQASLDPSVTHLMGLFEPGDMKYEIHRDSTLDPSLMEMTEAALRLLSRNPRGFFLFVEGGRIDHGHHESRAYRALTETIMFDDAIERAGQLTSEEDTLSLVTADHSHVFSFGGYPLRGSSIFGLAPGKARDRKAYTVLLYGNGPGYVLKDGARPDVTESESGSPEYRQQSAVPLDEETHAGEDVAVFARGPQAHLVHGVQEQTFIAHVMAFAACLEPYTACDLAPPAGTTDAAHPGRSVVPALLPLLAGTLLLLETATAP
GALR2 antag: antagonists of human galanin receptor 2 (GALR2). GALR2-expressing cells, antagonist mode. inhibition, % at 4 µM. actives 0.39% (n = 140,000);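 further: cells stimulated with galanin 1-16 at roughly its EC80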
GALR2 ag: GALR2 (human) receptor agonism | actives 0.48% (n = 140,000) | GALR2-expressing cells, agonist activation read-out | activation, % (concentration not given with the values) | AID 803; in the data active means activation above about 5%, passing the limit was not always enough
S1P2 ag: S1P2 (human) receptor agonism | S1P2-expressing cell line, agonist reporter read-out | activation, % at 4.5 µM | actives 0.46% (n = 97,000); in the data active means activation above about 16%
S1P2 blocker: antagonists of human S1P2 receptor; cell-based S1P2 antagonist assay, inhibition at 5 uM; inhibition, % at 5 µM; actives 0.21% (n = 97,000); in the data active means inhibition above about 45%;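 further: CRE beta-lactamase reporter cells expressing human S1P2 stimulated with S1P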
GALR2 blk conf: GALR2 (human) antagonism confirmed | shares compounds with GALR2 antag | GALR2-expressing cells, antagonist mode, inhibition | inhibition, % at 4 µM | actives 60% (n = 480) | AID 866;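 further: cells stimulated with galanin at about its EC80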
BLA inh counter: counter-screen for GALR2 antagonists: beta-lactamase reporter inhibitors; actives 36% (n = 480); CHO NFAT-BLA reporter, beta-lactamase FRET, thapsigargin-stimulated; inhibition, % at 4.2 µM; shares compounds with GALR2 antag;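 active means inhibition above the mean inhibition across tested compounds plus 3 SD, cut at about 27% in these data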
Numbers stand for hits. Unless noted, no stated cut-off is given here; in the data, active means inhibition above about 27%; inactive means the rest.

Results for O=C(Cc1ccccc1)NCC(=O)N1CCCCCC1 ?
PLAP activator: inactive; GALR2 antag: inactive; GALR2 ag: inactive; S1P2 ag: inactive; S1P2 blocker: inactive

Results for Cc1[nH]n(-c2c(Cl)cc(Cl)cc2Cl)c(=O)c1C=Nc1ccc(S(=O)(=O)N2CCOCC2)cc1 ?
GALR2 antag: inactive; GALR2 ag: inactive

How did CCCNC(=O)c1ccc2c(c1)ncn2-c1ccccc1OC do in these assays?
PLAP activator: inactive; GALR2 antag: 27.9; GALR2 ag: inactive; GALR2 blk conf: inactive; BLA inh counter: inactive

Results for O=[N+]([O-])c1ccc(N/N=C/c2c[nH]c3ccccc23)cc1 ?
PLAP activator: inactive; GALR2 antag: 35.9; GALR2 ag: inactive; S1P2 ag: inactive; S1P2 blocker: inactive; GALR2 blk conf: inactive; BLA inh counter: 30.4

What do the screens show for `CC(C)C1Oc2ccccc2N(CC(=O)N(Cc2ccncc2)Cc2ccco2)C1=O` (configuration not stated)?
GALR2 antag: inactive; GALR2 ag: inactive; S1P2 ag: inactive; S1P2 blocker: inactive

What do the screens show for `Cc1ccc(NC(=O)CN2C(=O)NC3(CCc4ccccc43)C2=O)cc1Cl` (configuration not stated)?
PLAP activator: inactive; GALR2 antag: 28.4; GALR2 ag: inactive; S1P2 ag: inactive; S1P2 blocker: inactive; GALR2 blk conf: inactive; BLA inh counter: inactive

Results for Cc1ccc(C(=O)NNC(=O)C2CCN(Cc3ccc(Cl)c(Cl)c3)CC2)cc1 ?
PLAP activator: inactive; GALR2 antag: inactive; GALR2 ag: inactive; S1P2 ag: inactive; S1P2 blocker: inactive

Results for O=C(N/N=C/C(Br)=C\c1ccccc1)c1n[nH]c2c1CCC2 ?
PLAP activator: inactive; GALR2 antag: 32.8; GALR2 ag: inactive; S1P2 ag: inactive; S1P2 blocker: inactive; GALR2 blk conf: 37.5; BLA inh counter: 60.9

How did Cc1cccc(CSc2cccc3cccnc23)c1 do in these assays?
PLAP activator: inactive; GALR2 antag: 29.2; GALR2 ag: inactive; S1P2 ag: inactive; S1P2 blocker: inactive; GALR2 blk conf: inactive; BLA inh counter: inactive

What do the screens show for `Cc1cc(N/N=C/c2ccc(O)c(C)c2O)nc(-c2ccccc2O)n1`?
GALR2 antag: 31.3; GALR2 ag: inactive; GALR2 blk conf: 33.3; BLA inh counter: inactive

Results for COc1ccc(OC)c(NC=C2C(=O)OC3(CCCCC3)OC2=O)c1 ?
PLAP activator: inactive; GALR2 antag: 49.9; GALR2 ag: inactive; S1P2 ag: inactive; S1P2 blocker: inactive; GALR2 blk conf: inactive; BLA inh counter: inactive

Results for N#C/C(=C\c1cccs1)c1nc2ccccc2[nH]1 ?
GALR2 antag: 32.5; GALR2 ag: inactive; GALR2 blk conf: 30.2; BLA inh counter: inactive

Results for CCCCCC(=O)NC(=S)Nc1ccc(Cl)cn1 ?
GALR2 antag: inactive; GALR2 ag: inactive

Results for O=[N+]([O-])c1cc(C=Nc2ccc3ccccc3c2)ccc1Br ?
GALR2 antag: 33.0; GALR2 ag: inactive; GALR2 blk conf: inactive; BLA inh counter: inactive

How did COc1ccc(S(=O)(=O)NCC(c2cccnc2)N2CCN(c3ccccc3OC)CC2)cc1C (configuration not stated) do in these assays?
PLAP activator: inactive; GALR2 antag: inactive; GALR2 ag: inactive; S1P2 ag: inactive; S1P2 blocker: inactive

How did COC(=O)/C(=N\Nc1ccccc1)Sc1nnc(-c2ccc(OC)cc2)n1C do in these assays?
GALR2 antag: inactive; GALR2 ag: inactive

Results for Cc1ccc(-c2cc(-c3ccc(C)o3)nc(N)c2C#N)cc1 ?
PLAP activator: inactive; GALR2 antag: inactive; GALR2 ag: inactive; S1P2 ag: inactive; S1P2 blocker: inactive

What do the screens show for `CC(NC(=O)OC(C)(C)C)C(=O)Oc1cc2oc(=O)cc(-c3ccccc3)c2cc1Cl` (configuration not stated)?
PLAP activator: inactive; GALR2 antag: 31.7; GALR2 ag: inactive; S1P2 ag: inactive; S1P2 blocker: inactive; GALR2 blk conf: 29.4; BLA inh counter: 39.7

How did Cc1c(C(=O)Nc2ccncc2)sc2nc(-c3ccccc3)cn12 do in these assays?
PLAP activator: inactive; GALR2 antag: 27.6; GALR2 ag: inactive; GALR2 blk conf: inactive; BLA inh counter: inactive

Results for Cc1ccc(Cl)c(NC(=O)COC(=O)c2ccccc2C(=O)c2ccc(Cl)c([N+](=O)[O-])c2)c1Cl ?
GALR2 antag: 69.2; GALR2 ag: inactive; GALR2 blk conf: 80.1; BLA inh counter: 71.1

Results for O=S(=O)(NCc1ccncc1)c1ccc(Br)s1 ?
PLAP activator: inactive; GALR2 antag: 36.7; GALR2 ag: inactive; GALR2 blk conf: 44.0; BLA inh counter: inactive

Results for CC(=O)c1c(C)nc(-c2ccc(Cl)cc2)nc1N=CN(C)C ?
PLAP activator: inactive; GALR2 antag: 31.4; GALR2 ag: inactive; S1P2 ag: inactive; S1P2 blocker: inactive; GALR2 blk conf: inactive; BLA inh counter: inactive

Results for N#Cc1ccc(-c2ccccc2)nc1SCC(=O)c1cc2ccccc2oc1=O ?
PLAP activator: inactive; GALR2 antag: 38.4; GALR2 ag: inactive; S1P2 ag: inactive; S1P2 blocker: inactive; GALR2 blk conf: inactive; BLA inh counter: inactive

What do the screens show for `CCCc1nnc(SCC(=O)N2CCOCC2)n1C`?
GALR2 antag: inactive; GALR2 ag: inactive; S1P2 ag: inactive; S1P2 blocker: inactive

Results for COC(=O)c1c(S(C)(=O)=O)nc(-c2ccccc2)[nH]c1=O ?
GALR2 antag: inactive; GALR2 ag: inactive

What do the screens show for `O=C(CCSc1ccc(Cl)cc1)NC12CC3CC(CC(C3)C1)C2`?
PLAP activator: inactive; GALR2 antag: inactive; GALR2 ag: inactive; S1P2 ag: inactive; S1P2 blocker: inactive

What do the screens show for `CC(=O)/C=C/n1c(=S)oc2ccccc21`?
GALR2 antag: 42.2; GALR2 ag: inactive; GALR2 blk conf: 77.1; BLA inh counter: 64.5

How did Cc1ccc(/C(C#N)=C\c2ccc(N3CCOCC3)o2)cc1 do in these assays?
PLAP activator: inactive; GALR2 antag: 43.9; GALR2 ag: inactive; S1P2 ag: inactive; S1P2 blocker: 50.6; GALR2 blk conf: inactive; BLA inh counter: inactive

How did COc1coc(C(O)CN)cc1=O (configuration not stated) do in these assays?
GALR2 antag: inactive; GALR2 ag: inactive

Results for Clc1ccc(OCCN2CCN(c3ncnc4sccc34)CC2)cc1 ?
PLAP activator: inactive; GALR2 antag: 40.2; GALR2 ag: inactive; GALR2 blk conf: 48.8; BLA inh counter: inactive

What do the screens show for `CC(=O)N1CCc2cc(S(=O)(=O)NC(Cc3ccccc3)C(=O)Nc3cc(C)ccn3)ccc21` (configuration not stated)?
PLAP activator: inactive; GALR2 antag: 28.6; GALR2 ag: inactive; S1P2 ag: inactive; S1P2 blocker: inactive; GALR2 blk conf: inactive; BLA inh counter: inactive

Results for CCOC(=O)N1CCN(C(=O)c2ccc(NC(C)=O)cc2)CC1 ?
PLAP activator: inactive; GALR2 antag: inactive; GALR2 ag: inactive; S1P2 ag: inactive; S1P2 blocker: inactive

What do the screens show for `COc1ccc(-c2cnnc(N/N=C/c3c(C)nn(-c4ccccc4)c3Cl)n2)cc1`?
GALR2 antag: inactive; GALR2 ag: inactive

How did O=C(CCCn1c(=S)[nH]c2cc3c(cc2c1=O)OCO3)N1CCc2ccccc2C1 do in these assays?
PLAP activator: inactive; GALR2 antag: 27.8; GALR2 ag: inactive; S1P2 ag: inactive; S1P2 blocker: inactive; GALR2 blk conf: inactive; BLA inh counter: inactive

Bioassay records (PubChem BioAssay)
